The full ranking holds about 1,600 compounds; the median of “plate-normalized OD600 growth (mean of duplicates)” is about 0.31, and the lowest 2% start at about 0.23. This excerpt belongs to a sample that is enriched for the lowest values.
Test system: Escherichia coli BW25113
Test: plate-normalized OD600 growth (mean of duplicates) (OD600 (normalized)); higher = more growth (less inhibition)
Conditions: 10 µM
Experimental: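 E. coli BW25113 in LB (100 µl, 96-well, no shaking) was exposed to 10 µM of each compound (here the ChemBridge subset of a ~30,000-member library) and grown at 37°C for 24 h or 15°C for 48 h, in duplicate. Growth was read as OD600 and the duplicate ODs were normalized across screening plates to correct plate-to-plate variation.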

SMILES	plate-normalized OD600 growth (temperature: 15°C, 48 h)	plate-normalized OD600 growth (temperature: 37°C, 24 h)
COc1cc(Cc2ccc(N)c(OC)c2)ccc1N	0.255	0.625
O=c1cccc2n1C[C@H]1C[C@H]2CN(Cc2cccc(Cl)c2Cl)C1	0.28	0.659
COc1cccc(CN2CCN(c3cccc(Cl)c3)CC2)c1	0.26	0.623
COc1ccc(CN2C(=O)CC(=O)NC2=O)cc1	0.265	0.633
CN1C(=O)N(C)C(=O)C(CCc2ccncc2)(CCc2ccncc2)C1=O	0.266	0.631
Cc1ccc(-c2nc3ccccc3c(=O)n2-c2cccc(O)c2)cc1	0.247	0.61
O=c1cccc2n1C[C@H]1C[C@H]2CN(Cc2c(Cl)cccc2Cl)C1	0.284	0.625
Clc1cccc(N2CCN(Cc3ccc4c(c3)OCO4)CC2)c1	0.275	0.647
CCOc1cc(/C=C/[N+](=O)[O-])ccc1O	0.209	0.585
Oc1cccc(CN2CCN(c3ccc(F)cc3)CC2)c1	0.222	0.646
CCC(N)C(=O)c1ccc(Br)cc1 (stereo not given)	0.219	0.624
Cc1[nH]c2ccccc2c1CCCNC1CCCCC1	0.264	0.644
Nc1ccc(Oc2ccc(N)cc2)cc1	0.168	0.608
COc1ccc(N2CCN(Cc3ccc(N(C)C)cc3)CC2)cc1	0.271	0.65
Cc1ccccc1CN1CCN(c2ccc([N+](=O)[O-])cc2)CC1	0.23	0.605
Fc1ccc(CN2CCN(c3cccc(Cl)c3)CC2)c(F)c1	0.253	0.623
COc1ccccc1N1CCN(Cc2ccc(N(C)C)cc2)CC1	0.234	0.615
CCN1CCN(Cc2ccc(OC)c(C)c2)CC1	0.261	0.606
COC1CCCCC1NC1CCCCC1 (stereo not given)	0.234	0.614
OCCN1CCN(Cc2ccc(F)c(F)c2)CC1	0.247	0.612
Oc1cccc(CN2CCN(c3ccccc3Cl)CC2)c1	0.26	0.611
COc1cccc(CN2CCN(c3ccccc3)CC2)c1	0.252	0.608
Cc1cccc(CN2CCN(c3ccccc3)CC2)c1	0.223	0.663
COc1ccc(Br)cc1CN1CCN(C)CC1	0.26	0.617
Cc1cccc(C)c1-n1nnnc1C1(Nc2cccc(O)c2)CCCCC1	0.252	0.643
CN1C(=O)C(C2(C#N)CCCCC2)C(=O)N(C)C1=O	0.264	0.635
Fc1ccc(N2CCN(CCc3ccccc3)CC2)cc1	0.24	0.615
Cc1ccc2c(c1)C1CN(C)CCC1N2 (stereo not given)	0.227	0.61
Cc1ccccc1-n1c(/C=C/c2ccccc2[N+](=O)[O-])nc2ccccc2c1=O	0.239	0.651
COc1cc(CN2C[C@@H]3C[C@@H](C2)c2cccc(=O)n2C3)cc(I)c1O	0.263	0.634

— the supplement of paper PMC4371806
